# Values without a mark were called inactive. Calls of active or inactive are those of the source.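 The calls were made as follows, unless noted: active = mean inhibition above 46.68%, the untreated control wells mean plus 3 SD; inactive = the rest.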
# How the values were obtained:
# [1] = target: Nuclear receptor coactivator 3 (Homo sapiens) (UniProt Q9Y6Q9); test: NCOA3 GAL4-fusion reporter inhibition – cell-based, luminescence, quadruplicate, confirmation (AID 588792;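 active = mean inhibition over 43.08%, the solvent-only control mean plus 3 SD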;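 also: 0% = DMSO treated cells and 100% = gossypol at 36 µM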); conditions: HEK293 GAL4-SRC3 luciferase reporter, at 3.6 µM, hits give high values
# [2] = test system: transactivating tegument protein VP16 (Human herpesvirus 1), Gal4-VP16 luciferase reporter; test: repression of VP16-driven luciferase reporter – cell-based, luminescence, high throughput, counter-screen for SRC3 inhibitor project (AID 588794; in the data active = inhibition above about 30%); conditions: mammalian cells, at 3.6 µM, hits give high values
# [3] = target: Nuclear receptor coactivator 1 (Homo sapiens) (UniProt Q15788); test: NCOA1 GAL4-fusion reporter inhibition – cell-based, luminescence, quadruplicate, confirmation (AID 588820); conditions: HEK293 GAL4-SRC1 luciferase reporter, at 3.6 µM, hits give high values;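 also: 0% = DMSO wells and 100% = gossypol 36 µM treated wells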
# [4] = repression of VP16-driven luciferase reporter – cell-based, luminescence, high throughput, counter-screen for SRC1 inhibitor project (AID 588824; in the data active = inhibition above about 25%); conditions: cell-based VP16 transactivation luciferase luminescence; at 3.6 µM; hits give high values
# [5] = StAR promoter reporter inhibitors, counter-screen for LRH-1 inverse agonist project, cell-based, luminescence, high throughput (AID 651611; in the data active = inhibition above about 28%); conditions: StAR promoter luciferase reporter counterscreen, at 3.6 µM, hits give high values
# [6] = target: Nuclear receptor subfamily 5 group A member 2 (Homo sapiens) (UniProt O00482); test: NR5A2 activity suppression in reporter cells – cell-based, luminescence, confirmation (AID 651613; in the data active = inhibition above about 42%;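 also: HEK293T cells co-transfected with LRH-1 and StAR promoter luciferase reporter; 0% = vehicle wells and 100% = parental cells lacking receptor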); conditions: cell-based LRH-1 luciferase reporter, inverse agonism; at 3.6 µM; hits give high values
# [7] = target: Steroidogenic factor 1 (Homo sapiens) (UniProt Q13285); test: inverse agonism at SF1 nuclear receptor – cell-based, luminescence, high throughput, counter-screen for LRH-1 inverse agonist project (AID 651614; in the data active = inhibition above about 44%;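 also: cells cotransfected with StAR promoter reporter and SF1 expression vector; 0% = vehicle on cells with receptor and 100% = vehicle on cells lacking receptor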); conditions: cell-based SF1 luciferase reporter, at 3.6 µM, hits give high values
# [8] = compounds suppressing VP16-driven luciferase signal – cell-based, luminescence, high throughput, counter-screen for LRH-1 inverse agonist project (AID 651615; in the data active = inhibition above about 33%); conditions: Gal4-VP16 luciferase reporter cells, at 3.6 µM, hits give high values
# Steroidogenic factor 1 (Homo sapiens), sequence (Q13285 whole entry, looked up, the tested form may be a part): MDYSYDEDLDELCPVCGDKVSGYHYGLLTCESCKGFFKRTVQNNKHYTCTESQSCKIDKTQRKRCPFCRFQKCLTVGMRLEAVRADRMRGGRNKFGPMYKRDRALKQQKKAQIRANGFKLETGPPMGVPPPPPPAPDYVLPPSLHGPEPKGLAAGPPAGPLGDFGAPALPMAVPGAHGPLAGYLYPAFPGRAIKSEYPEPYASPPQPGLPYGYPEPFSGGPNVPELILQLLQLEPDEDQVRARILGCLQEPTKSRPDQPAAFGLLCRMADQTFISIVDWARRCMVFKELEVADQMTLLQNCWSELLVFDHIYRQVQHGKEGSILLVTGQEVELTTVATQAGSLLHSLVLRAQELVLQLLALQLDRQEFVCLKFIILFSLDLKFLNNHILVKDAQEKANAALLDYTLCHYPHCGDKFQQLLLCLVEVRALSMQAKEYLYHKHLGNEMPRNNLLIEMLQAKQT
# Nuclear receptor subfamily 5 group A member 2 (Homo sapiens), sequence (O00482 whole entry, looked up): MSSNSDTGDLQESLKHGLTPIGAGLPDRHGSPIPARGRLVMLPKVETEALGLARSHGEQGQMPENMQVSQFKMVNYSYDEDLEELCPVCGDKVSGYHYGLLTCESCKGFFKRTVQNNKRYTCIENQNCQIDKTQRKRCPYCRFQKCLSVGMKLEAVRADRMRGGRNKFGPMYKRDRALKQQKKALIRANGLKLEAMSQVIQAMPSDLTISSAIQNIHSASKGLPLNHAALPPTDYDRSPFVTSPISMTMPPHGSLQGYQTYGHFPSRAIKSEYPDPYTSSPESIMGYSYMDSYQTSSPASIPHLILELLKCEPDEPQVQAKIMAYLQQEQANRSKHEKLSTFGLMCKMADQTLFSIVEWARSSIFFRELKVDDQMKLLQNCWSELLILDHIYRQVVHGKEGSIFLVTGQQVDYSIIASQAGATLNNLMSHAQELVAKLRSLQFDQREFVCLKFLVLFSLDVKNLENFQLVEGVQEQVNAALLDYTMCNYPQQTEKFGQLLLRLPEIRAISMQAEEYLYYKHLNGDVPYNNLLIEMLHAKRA
# Nuclear receptor coactivator 3 (Homo sapiens), sequence (Q9Y6Q9 whole entry, looked up, the tested form may be a part): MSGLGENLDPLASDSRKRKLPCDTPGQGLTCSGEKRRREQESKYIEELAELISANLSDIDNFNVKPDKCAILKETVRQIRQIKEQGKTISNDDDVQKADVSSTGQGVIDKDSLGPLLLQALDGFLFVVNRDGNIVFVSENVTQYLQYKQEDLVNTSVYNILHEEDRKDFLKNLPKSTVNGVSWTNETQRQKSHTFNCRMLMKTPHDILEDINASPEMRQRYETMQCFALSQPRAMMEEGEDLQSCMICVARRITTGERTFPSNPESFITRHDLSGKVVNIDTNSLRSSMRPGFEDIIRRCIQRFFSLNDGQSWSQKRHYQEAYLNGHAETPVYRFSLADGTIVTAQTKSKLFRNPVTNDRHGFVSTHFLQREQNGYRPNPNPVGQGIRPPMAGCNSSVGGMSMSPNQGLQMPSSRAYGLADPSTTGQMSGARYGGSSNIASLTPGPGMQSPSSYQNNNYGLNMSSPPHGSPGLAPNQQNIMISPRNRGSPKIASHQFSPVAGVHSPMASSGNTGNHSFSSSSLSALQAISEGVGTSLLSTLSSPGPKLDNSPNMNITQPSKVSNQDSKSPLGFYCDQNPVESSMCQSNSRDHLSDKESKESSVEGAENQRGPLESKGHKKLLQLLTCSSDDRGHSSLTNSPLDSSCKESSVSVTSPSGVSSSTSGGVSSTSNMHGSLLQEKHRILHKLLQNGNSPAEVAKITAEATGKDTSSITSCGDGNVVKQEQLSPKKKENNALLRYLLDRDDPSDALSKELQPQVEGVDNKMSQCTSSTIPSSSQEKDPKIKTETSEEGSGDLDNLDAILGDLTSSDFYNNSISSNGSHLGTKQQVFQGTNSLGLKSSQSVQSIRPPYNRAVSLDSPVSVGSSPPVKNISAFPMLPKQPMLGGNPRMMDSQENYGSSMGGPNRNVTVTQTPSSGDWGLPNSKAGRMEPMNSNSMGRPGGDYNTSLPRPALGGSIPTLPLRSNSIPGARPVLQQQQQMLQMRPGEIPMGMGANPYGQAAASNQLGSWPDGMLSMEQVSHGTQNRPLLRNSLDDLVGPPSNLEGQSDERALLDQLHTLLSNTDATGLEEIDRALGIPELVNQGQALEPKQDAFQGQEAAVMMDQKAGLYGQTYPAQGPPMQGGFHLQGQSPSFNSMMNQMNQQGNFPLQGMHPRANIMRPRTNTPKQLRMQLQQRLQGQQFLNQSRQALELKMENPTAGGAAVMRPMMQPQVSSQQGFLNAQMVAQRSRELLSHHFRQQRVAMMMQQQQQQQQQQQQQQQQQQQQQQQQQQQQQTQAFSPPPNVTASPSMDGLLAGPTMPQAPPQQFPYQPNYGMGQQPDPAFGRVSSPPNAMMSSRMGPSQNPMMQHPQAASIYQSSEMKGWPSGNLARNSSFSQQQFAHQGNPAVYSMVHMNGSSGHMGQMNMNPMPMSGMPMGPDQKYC
# Nuclear receptor coactivator 1 (Homo sapiens), sequence (Q15788 whole entry, looked up, the tested form may be a part): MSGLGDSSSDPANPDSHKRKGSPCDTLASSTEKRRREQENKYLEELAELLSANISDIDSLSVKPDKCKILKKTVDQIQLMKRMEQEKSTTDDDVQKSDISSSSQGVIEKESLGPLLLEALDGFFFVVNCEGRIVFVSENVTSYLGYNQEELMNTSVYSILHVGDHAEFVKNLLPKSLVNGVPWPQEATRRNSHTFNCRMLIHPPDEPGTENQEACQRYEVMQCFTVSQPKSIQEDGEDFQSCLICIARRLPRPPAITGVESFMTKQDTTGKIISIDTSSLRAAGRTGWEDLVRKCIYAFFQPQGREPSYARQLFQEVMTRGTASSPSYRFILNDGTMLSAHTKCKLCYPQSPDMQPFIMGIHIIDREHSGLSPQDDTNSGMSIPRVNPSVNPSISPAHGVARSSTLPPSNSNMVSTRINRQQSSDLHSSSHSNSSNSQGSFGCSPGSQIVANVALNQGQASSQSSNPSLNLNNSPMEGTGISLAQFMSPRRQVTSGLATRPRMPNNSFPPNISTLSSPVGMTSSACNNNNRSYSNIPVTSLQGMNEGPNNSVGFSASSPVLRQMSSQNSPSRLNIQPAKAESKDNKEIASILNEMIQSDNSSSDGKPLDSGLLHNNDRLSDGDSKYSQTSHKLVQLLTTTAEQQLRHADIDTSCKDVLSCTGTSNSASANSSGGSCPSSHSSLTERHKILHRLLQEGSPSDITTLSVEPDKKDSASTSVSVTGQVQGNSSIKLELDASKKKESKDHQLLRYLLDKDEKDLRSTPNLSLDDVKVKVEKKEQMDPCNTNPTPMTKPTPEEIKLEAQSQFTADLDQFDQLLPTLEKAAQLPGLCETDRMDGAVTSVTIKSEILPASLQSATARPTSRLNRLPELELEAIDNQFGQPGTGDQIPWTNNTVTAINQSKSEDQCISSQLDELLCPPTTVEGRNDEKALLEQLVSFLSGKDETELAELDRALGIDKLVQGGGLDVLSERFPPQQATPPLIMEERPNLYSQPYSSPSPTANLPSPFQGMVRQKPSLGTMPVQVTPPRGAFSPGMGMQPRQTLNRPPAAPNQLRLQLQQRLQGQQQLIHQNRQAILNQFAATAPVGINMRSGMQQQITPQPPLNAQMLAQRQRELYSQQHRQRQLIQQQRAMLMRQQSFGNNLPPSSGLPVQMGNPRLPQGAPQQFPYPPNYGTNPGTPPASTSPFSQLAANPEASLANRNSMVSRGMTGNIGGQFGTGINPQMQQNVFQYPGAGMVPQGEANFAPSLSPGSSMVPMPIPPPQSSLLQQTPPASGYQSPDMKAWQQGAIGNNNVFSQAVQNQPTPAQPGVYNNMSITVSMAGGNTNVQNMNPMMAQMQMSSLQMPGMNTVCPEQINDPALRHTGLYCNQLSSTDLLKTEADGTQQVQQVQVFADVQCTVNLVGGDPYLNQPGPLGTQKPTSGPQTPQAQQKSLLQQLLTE
SMILES,inhibition [1],inhibition [2],inhibition [3],inhibition [4],inhibition [5],inhibition [6],inhibition [7],inhibition [8]
CC(C)(C)c1ccc(/C=N/Nc2ccc(C(=O)O)cc2)cc1,28.4%,32.6% (active),13.3%,13.9%,-5.93%,-189%,-79.9%,-20.1%
Nc1nc(N)c2c(ccc3c2ccn3Cc2cccc([N+](=O)[O-])c2)n1,76.1% (active),42.6% (active),71.1% (active),40.8% (active),72.6% (active),65.6% (active),67.4% (active),43.3% (active)
CCN(CC)c1ccc2nc3ccc(N)cc3[n+](-c3ccccc3)c2c1,81.2% (active),79.9% (active),52.3% (active),81.5% (active),75.2% (active),111% (active),89.2% (active),92.6% (active)
CCC(=O)NC(c1ccc(Cl)cc1Cl)c1ccc2cccnc2c1O (stereo not drawn),16.2%,34.1% (active),59.7% (active),51.3% (active),83.4% (active),92.7% (active),87.2% (active),72.7% (active)
COc1cc(C=NO)nc(-c2ccccn2)c1,78.2% (active),43.5% (active),54% (active),36.5% (active),85.6% (active),96% (active),76.9% (active),45.7% (active)
Cc1ccc(-n2c(-c3ccccc3)c[n+]3c2CCc2ccccc2-3)c(C)c1,61.7% (active),68.1% (active),42.5%,69.4% (active),57.4% (active),107% (active),87.7% (active),91.7% (active)

# From PubChem BioAssay
